# PubChem BioAssay (EPA / NIEHS)
# Records with an inconclusive call do not appear. Active and inactive are the calls of the source. The calls were made as follows: active = hit-call score of the fitted dose curve at least 0.9, where 1 is the maximum; inconclusive = response in the unintended direction; inactive = score below 0.9.
# What was measured:
# [1] = molecular target: human Adenosine A1 Receptor (AdoRA1), ADORA1 (gene 134) (UniProt P30542); assay: NVS_GPCR_hAdoRA1: NovaScreen (NVS) G Protein-Coupled Receptor Assay for human Adenosine A1 Receptor (AdoRA1) (AID 2283254)
# Method in brief: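 Hum. cortical membranes + radioligand, cmpd 1 h; filtration, scintillation count. Readout = decrease vs DMSO. Primary 25 uM dup; hits → conc. series.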
# [2] = molecular target: D(1A) dopamine receptor (Homo sapiens) (UniProt P21728); assay: NVS_GPCR_hDRD1: NovaScreen (NVS) G Protein-Coupled Receptor Assay for human Dopamine Receptor D1 (DRD1) (AID 2283269)
# Method in brief: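 HEK293-derived receptor preparation; radioligand competitive displacement; 1 h; filtration + scintillation counting. DMSO = negative control/baseline. Primary: 25 uM, duplicate; secondary: concentration–response for actives.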
# [3] = molecular target: human Dopamine Receptor D2 (DRD2), DRD2 (gene 1813) (UniProt P14416); assay: NVS_GPCR_hDRD2s: NovaScreen (NVS) G Protein-Coupled Receptor Assay for human Dopamine Receptor D2 (DRD2) (AID 2283266)
# Method in brief: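 Test compound (25 uM, duplicate in the primary screen; concentration series at follow-up) competed with radioligand for human DRD2 in CHO-derived membrane protein. Filter-based scintillation counting was done 1.5 hours after dosing, with loss of signal analysed against DMSO.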
# [4] = molecular target: human Endothelin Receptor Type B (ETB), EDNRB (gene 1910) (UniProt P24530); assay: NVS_GPCR_hETB: NovaScreen (NVS) G Protein-Coupled Receptor Assay for human Endothelin Receptor Type B (ETB) (AID 2283267)
# Method in brief: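 Filter-based scintillation readout of radioligand displacement, 4 h, using membranes from human astrocytoma cells. Actives from a 25 uM duplicate screen were retested in concentration-response (top 50 uM) relative to DMSO baseline.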
# [5] = molecular target: guinea pig Opioid, Kappa 1 Receptor (OpiateK), OPRK1 (gene 100135587) (UniProt P41144); assay: NVS_GPCR_gOpiateK: NovaScreen (NVS) G Protein-Coupled Receptor Assay for guinea pig Opioid, Kappa 1 Receptor (OpiateK) (AID 2283252);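 also: active means reduced radioligand binding relative to DMSO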
# Method in brief: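 Radioligand binding to kappa opioid receptor in guinea pig cerebellar membranes, read by filtration and scintillation at 2 h. Compounds first tested in duplicate at 25 uM, then actives in concentration series; signal loss fitted against DMSO.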
# [6] = molecular target: human Serotonin, 5-Hydroxytryptamine Receptor 7 (5HT7), HTR7 (gene 3363) (UniProt P34969); assay: NVS_GPCR_h5HT7: NovaScreen (NVS) G Protein-Coupled Receptor Assay for human Serotonin, 5-Hydroxytryptamine Receptor 7 (5HT7) (AID 2283255);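 also: hits reduce specific radioligand binding relative to DMSO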
# Method in brief: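 Filter-bound radioactivity counted after 1 h, with loss of specific radioligand binding fitted against DMSO. Membrane protein came from CHO cells expressing human 5HT7. Chemicals were tested first at 25 uM in duplicate, then in concentration series if active.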
# [7] = molecular target: human Adrenergic, Beta 1 Receptor (Adrb1), ADRB1 (gene 153) (UniProt P08588); assay: NVS_GPCR_hAdrb1: NovaScreen (NVS) G Protein-Coupled Receptor Assay for human Adrenergic, Beta 1 Receptor (Adrb1) (AID 2283258)
# Method in brief: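 Membranes/protein extracted from human neuroepithelioma cells, radioligand competition binding read by filtration and scintillation 2 h post-dose. Single 25 uM duplicate screen, then concentration-response follow-up; DMSO as negative control.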
# [8] = molecular target: human Adrenergic, Beta 3 Receptor (Adrb3), ADRB3 (gene 155) (UniProt P13945); assay: NVS_GPCR_hAdrb3: NovaScreen (NVS) G Protein-Coupled Receptor Assay for human Adrenergic, Beta 3 Receptor (Adrb3) (AID 2283262)
# Method in brief: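 A cell-free filter binding assay read by scintillation counting, with displacement of a specific radioligand measured after 1 hour. The receptor source was SK-N-MC extracts (cells pretreated with isoproterenol and 8-bromo-cAMP). Compounds were first tested at 25 uM in duplicate and then in concentration series.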
# [9] = molecular target: Muscarinic acetylcholine receptor M1 (Homo sapiens) (UniProt P11229); assay: NVS_GPCR_hM1: NovaScreen (NVS) G Protein-Coupled Receptor Assay for human Muscarinic, M1 Receptor (AID 2283270)
# Method in brief: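 Actives from a duplicate 25 uM single-point screen were retested in concentration series. Binding measured as displacement of a radioligand from CHO-derived receptor preparation, 1 h incubation, filtration and scintillation counting, analysed as signal loss against DMSO.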
# [10] = molecular target: human Adenosine A2a Receptor (AdoRA2a), ADORA2A (gene 135) (UniProt P29274); assay: NVS_GPCR_hAdoRA2a: NovaScreen (NVS) G Protein-Coupled Receptor Assay for human Adenosine A2a Receptor (AdoRA2a) (AID 2283256)
# Method in brief: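 HEK293-derived receptor preparation, radioligand displacement, 1.5 h, filtration + scintillation read. Loss of bound signal scored vs DMSO. Single-point 25 uM in duplicate first, then concentration-response for actives.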
# [11] = molecular target: human Adrenergic, Alpha 2A Receptor (Adra2A), ADRA2A (gene 150) (UniProt P08913); assay: NVS_GPCR_hAdra2A: NovaScreen (NVS) G Protein-Coupled Receptor Assay for human Adrenergic, Alpha 2A Receptor (Adra2A) (AID 2283257)
# Method in brief: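 Displacement of a specific radioligand from HT29 membrane protein was counted by filter scintillation after 1 h. Compounds were screened in duplicate at 25 uM, and actives were retested in concentration series. Fitting was positive-direction against DMSO.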
# [12] = molecular target: human Adrenergic, Alpha 2c Receptor (Adra2C), ADRA2C (gene 152) (UniProt P18825); assay: NVS_GPCR_hAdra2C: NovaScreen (NVS) G Protein-Coupled Receptor Assay for human Adrenergic, Alpha 2c Receptor (Adra2C) (AID 2283259)
# Method in brief: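 Screened first in duplicate at 25 uM, with actives then run as concentration series. Membranes from Sf9 cells were exposed for 1 h, and displacement of radioligand was counted after filtration, using DMSO as baseline.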
# [13] = molecular target: Type-1 angiotensin II receptor (Homo sapiens) (UniProt P30556); assay: NVS_GPCR_hAT1: NovaScreen (NVS) G Protein-Coupled Receptor Assay for human Angiotensin II receptor type 1 (AT1) (AID 2283263)
# Method in brief: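 Hits from a 25 uM duplicate screen (threshold e.g. 30% inhibition) were run in concentration-response with 50 uM top concentration. Displacement of specific radioligand from KAN-TS membrane preparations measured after 3 h by filter scintillation, DMSO as baseline.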
# [14] = molecular target: human Serotonin, 5-Hydroxytryptamine Receptor 6 (5HT6), HTR6 (gene 3362) (UniProt P50406); assay: NVS_GPCR_h5HT6: NovaScreen (NVS) G Protein-Coupled Receptor Assay for human Serotonin, 5-Hydroxytryptamine Receptor 6 (5HT6) (AID 2283253)
# Method in brief: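 Filter scintillation counting of radioligand displacement from HEK293-expressed 5HT6, 1 hour post-dose, with loss of signal relative to DMSO. Single 25 uM duplicates first, with concentration series for confirmation.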
# [15] = molecular target: Beta-2 adrenergic receptor (Homo sapiens) (UniProt P07550); assay: NVS_GPCR_hAdrb2: NovaScreen (NVS) G Protein-Coupled Receptor Assay for human Adrenergic, Beta 2 Receptor (Adrb2) (AID 2283261)
# Method in brief: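 Compounds screened in duplicate at 25 uM, then actives in concentration series. Human beta-2 receptor from CHO material, cell-free; radioligand displacement after 1 h measured by filtration and scintillation against DMSO baseline.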
# [16] = molecular target: human Dopamine Receptor D4.4 (DRD4.4), DRD4 (gene 1815) (UniProt P21917); assay: NVS_GPCR_hDRD4.4: NovaScreen (NVS) G Protein-Coupled Receptor Assay for human Dopamine Receptor D4.4 (DRD4.4) (AID 2283264)
# Method in brief: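 Filter-binding assay with a tritiated or iodinated ligand, cell-free receptor prepared from CHO, 1 hour. Loss of bound radioactivity versus DMSO; single 25 uM duplicate screen, then concentration-response for actives.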
# [17] = molecular target: human Endothelin Receptor Type A (ETA), EDNRA (gene 1909) (UniProt P25101); assay: NVS_GPCR_hETA: NovaScreen (NVS) G Protein-Coupled Receptor Assay for human Endothelin Receptor Type A (ETA) (AID 2283265)
# Method in brief: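 Binding of radioligand to membrane protein extracted from SH-SY5Y cells was read by filtration and scintillation after 3 h. Compounds were screened at 25 uM in duplicate, with hits followed up in singleton concentration series to 50 uM.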
# [18] = molecular target: human Histamine 1 Receptor (H1), HRH1 (gene 3269) (UniProt P35367); assay: NVS_GPCR_hH1: NovaScreen (NVS) G Protein-Coupled Receptor Assay for human Histamine 1 Receptor (H1) (AID 2283268)
# Method in brief: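 Filter-based scintillation detection of radioligand binding to human H1, 1 h incubation; chemicals screened in duplicate at 25 uM, then concentration-response; signal loss relative to DMSO taken as activity.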
# [19] = molecular target: Muscarinic acetylcholine receptor M3 (Homo sapiens) (UniProt P20309); assay: NVS_GPCR_hM3: NovaScreen (NVS) G Protein-Coupled Receptor Assay for human Muscarinic, M3 Receptor (AID 2283272)
# Method in brief: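 Radioligand displacement binding on human M3 receptor in CHO-derived membranes, 1 h incubation, filter-based scintillation counting. Primary screen in duplicate at 25 uM; actives followed up in concentration series; loss of signal versus DMSO.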
# Chain of human Adrenergic, Beta 1 Receptor (Adrb1), ADRB1 (gene 153) (P08588 whole entry, looked up): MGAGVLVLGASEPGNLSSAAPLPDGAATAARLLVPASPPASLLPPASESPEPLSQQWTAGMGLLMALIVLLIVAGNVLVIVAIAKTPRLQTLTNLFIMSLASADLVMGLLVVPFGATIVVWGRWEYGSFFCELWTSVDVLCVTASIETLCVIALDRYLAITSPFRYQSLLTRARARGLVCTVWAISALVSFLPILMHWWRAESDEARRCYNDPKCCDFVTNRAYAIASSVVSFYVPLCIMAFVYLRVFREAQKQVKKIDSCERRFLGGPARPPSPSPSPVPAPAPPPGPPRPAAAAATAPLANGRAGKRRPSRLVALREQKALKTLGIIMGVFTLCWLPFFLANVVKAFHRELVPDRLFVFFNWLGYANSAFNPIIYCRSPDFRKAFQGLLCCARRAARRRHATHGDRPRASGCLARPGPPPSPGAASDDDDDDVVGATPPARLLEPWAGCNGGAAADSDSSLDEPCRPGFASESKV
# Chain of human Dopamine Receptor D2 (DRD2), DRD2 (gene 1813) (P14416 whole entry, looked up): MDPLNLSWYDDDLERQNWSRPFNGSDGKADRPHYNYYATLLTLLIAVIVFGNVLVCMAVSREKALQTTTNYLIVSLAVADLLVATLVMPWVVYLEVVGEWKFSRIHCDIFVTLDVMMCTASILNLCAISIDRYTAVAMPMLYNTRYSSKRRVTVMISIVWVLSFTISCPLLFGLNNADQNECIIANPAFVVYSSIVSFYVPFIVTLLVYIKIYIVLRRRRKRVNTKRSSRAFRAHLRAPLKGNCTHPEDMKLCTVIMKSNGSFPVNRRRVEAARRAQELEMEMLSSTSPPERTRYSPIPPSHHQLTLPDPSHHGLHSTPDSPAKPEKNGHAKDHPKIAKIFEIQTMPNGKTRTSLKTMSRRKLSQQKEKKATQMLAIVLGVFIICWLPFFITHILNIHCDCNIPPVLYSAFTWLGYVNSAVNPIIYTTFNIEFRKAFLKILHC
# Chain of guinea pig Opioid, Kappa 1 Receptor (OpiateK), OPRK1 (gene 100135587) (P41144 whole entry, looked up): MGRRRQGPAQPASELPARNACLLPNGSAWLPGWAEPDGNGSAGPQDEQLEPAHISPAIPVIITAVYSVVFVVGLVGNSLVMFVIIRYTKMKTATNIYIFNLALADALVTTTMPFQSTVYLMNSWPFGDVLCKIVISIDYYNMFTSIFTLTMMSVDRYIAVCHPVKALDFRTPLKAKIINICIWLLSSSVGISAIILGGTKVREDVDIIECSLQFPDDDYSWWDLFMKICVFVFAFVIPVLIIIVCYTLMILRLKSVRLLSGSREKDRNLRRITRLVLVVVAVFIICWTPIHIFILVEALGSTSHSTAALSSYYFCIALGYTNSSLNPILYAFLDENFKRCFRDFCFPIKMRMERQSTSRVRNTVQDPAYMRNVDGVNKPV
# Chain of human Endothelin Receptor Type B (ETB), EDNRB (gene 1910) (P24530 whole entry, looked up): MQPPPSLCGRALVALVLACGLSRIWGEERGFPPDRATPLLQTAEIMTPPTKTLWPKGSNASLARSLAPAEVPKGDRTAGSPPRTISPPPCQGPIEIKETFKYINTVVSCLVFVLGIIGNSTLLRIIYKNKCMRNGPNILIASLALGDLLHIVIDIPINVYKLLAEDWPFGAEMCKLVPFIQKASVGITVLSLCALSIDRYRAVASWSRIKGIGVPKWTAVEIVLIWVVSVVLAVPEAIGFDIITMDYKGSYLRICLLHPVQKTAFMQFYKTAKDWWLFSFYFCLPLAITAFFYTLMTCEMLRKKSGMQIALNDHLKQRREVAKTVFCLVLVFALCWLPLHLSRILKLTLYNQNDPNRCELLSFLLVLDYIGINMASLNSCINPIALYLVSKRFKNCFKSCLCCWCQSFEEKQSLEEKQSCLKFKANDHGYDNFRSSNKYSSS
# Chain of human Serotonin, 5-Hydroxytryptamine Receptor 7 (5HT7), HTR7 (gene 3363) (P34969 whole entry, looked up): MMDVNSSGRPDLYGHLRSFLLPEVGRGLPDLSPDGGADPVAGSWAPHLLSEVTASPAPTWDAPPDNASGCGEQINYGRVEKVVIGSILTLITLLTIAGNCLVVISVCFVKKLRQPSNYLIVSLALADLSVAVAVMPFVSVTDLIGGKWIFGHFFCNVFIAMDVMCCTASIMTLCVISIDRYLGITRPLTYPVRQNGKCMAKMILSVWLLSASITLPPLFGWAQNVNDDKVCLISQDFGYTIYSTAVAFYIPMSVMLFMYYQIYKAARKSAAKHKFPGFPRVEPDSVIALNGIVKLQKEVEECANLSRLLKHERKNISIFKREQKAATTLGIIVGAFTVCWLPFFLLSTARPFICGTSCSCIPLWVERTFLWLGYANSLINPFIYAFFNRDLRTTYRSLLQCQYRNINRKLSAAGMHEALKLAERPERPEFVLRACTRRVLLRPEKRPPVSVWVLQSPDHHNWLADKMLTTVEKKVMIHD
# Chain of D(1A) dopamine receptor (Homo sapiens) (P21728 whole entry, looked up): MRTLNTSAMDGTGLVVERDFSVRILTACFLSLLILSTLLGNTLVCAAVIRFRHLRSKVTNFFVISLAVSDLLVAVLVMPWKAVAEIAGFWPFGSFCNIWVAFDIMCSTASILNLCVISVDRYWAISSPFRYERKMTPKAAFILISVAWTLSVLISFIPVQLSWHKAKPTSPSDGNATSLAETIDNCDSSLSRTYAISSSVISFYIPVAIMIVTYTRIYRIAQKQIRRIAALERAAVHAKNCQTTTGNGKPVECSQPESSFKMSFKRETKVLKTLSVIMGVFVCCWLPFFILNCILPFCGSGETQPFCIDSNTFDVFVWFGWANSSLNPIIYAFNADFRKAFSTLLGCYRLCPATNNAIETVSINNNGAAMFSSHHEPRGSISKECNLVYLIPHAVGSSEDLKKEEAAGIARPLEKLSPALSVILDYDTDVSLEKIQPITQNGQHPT
# Chain of human Adrenergic, Alpha 2A Receptor (Adra2A), ADRA2A (gene 150) (P08913 whole entry, looked up): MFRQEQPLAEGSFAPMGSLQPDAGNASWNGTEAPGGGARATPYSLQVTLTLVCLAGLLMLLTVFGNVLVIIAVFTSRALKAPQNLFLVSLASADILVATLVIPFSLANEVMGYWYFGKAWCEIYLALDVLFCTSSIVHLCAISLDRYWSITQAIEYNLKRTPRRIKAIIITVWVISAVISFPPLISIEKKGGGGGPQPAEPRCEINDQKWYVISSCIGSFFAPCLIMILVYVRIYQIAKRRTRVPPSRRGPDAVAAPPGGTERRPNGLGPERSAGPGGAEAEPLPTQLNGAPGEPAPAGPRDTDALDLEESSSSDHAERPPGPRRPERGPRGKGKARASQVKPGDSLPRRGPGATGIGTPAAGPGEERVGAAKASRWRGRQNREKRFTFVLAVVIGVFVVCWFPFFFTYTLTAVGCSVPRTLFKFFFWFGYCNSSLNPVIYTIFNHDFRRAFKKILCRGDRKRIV
# Chain of Type-1 angiotensin II receptor (Homo sapiens) (P30556 whole entry, looked up): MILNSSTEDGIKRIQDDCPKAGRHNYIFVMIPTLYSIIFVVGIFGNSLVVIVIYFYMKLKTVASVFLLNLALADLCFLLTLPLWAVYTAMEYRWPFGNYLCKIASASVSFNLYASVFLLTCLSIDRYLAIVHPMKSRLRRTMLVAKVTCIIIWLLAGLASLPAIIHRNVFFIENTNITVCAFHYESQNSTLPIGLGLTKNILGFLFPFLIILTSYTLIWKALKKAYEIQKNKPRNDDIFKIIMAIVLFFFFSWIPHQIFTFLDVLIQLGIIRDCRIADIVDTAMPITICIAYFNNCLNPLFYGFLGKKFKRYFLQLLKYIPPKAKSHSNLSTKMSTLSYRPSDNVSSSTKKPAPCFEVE
# Chain of human Adenosine A1 Receptor (AdoRA1), ADORA1 (gene 134) (P30542 whole entry, looked up): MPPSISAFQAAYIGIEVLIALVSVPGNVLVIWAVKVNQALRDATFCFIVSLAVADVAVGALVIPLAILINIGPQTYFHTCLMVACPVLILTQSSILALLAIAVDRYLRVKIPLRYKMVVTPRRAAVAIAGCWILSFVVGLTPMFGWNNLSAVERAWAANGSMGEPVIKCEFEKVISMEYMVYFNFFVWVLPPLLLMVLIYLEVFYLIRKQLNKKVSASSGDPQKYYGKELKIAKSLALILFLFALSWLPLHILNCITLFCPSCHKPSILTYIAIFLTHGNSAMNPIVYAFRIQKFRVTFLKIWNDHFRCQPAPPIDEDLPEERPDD
# Chain of human Dopamine Receptor D4.4 (DRD4.4), DRD4 (gene 1815) (P21917 whole entry, looked up): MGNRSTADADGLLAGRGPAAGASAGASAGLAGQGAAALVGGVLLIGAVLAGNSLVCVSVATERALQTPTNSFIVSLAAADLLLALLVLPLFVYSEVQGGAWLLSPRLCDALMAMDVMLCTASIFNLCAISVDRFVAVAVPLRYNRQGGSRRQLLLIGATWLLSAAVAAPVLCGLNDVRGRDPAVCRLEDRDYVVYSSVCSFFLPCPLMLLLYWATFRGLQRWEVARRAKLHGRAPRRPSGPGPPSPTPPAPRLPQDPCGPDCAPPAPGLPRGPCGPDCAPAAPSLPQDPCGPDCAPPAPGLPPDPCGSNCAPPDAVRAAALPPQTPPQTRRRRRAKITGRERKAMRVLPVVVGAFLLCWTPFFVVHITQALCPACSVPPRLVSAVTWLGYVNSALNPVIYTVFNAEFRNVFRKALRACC
# Chain of human Adrenergic, Beta 3 Receptor (Adrb3), ADRB3 (gene 155) (P13945 whole entry, looked up): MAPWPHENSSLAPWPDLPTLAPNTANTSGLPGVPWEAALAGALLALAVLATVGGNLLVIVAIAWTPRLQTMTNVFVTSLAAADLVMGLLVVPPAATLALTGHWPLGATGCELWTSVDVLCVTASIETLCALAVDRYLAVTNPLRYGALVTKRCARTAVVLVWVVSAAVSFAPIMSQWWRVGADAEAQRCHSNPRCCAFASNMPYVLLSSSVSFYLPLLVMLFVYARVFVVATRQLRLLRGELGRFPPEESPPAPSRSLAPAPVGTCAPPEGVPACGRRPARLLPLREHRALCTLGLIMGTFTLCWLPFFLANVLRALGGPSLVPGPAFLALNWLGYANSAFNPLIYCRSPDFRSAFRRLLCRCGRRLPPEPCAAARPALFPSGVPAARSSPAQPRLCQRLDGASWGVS
compound,measurement,setting,value
COP(=S)(OC)SCN1C(=O)c2ccccc2C1=O,AC50,[1],13.7 µM (active)
same,AC50,[2],16.8 µM (active)
[O-][Cl+]O,outcome,[3],inactive
OCCCBr,outcome,[4],inactive
O=C(N[C@H](c1ccccc1)[C@@H]1CN2CCC1CC2)c1c(Cl)ccc(C(F)(F)F)c1Cl,AC50,[5],0.0235 µM (active)
same,AC50,[6],28.5 µM (active)
same,AC50,[7],37.5 µM (active)
same,outcome,[8],inactive
same,AC50,[2],37.5 µM (active)
same,outcome,[9],inactive
CCNS(=O)(=O)C(F)(F)C(F)(F)C(F)(F)C(F)(F)C(F)(F)C(F)(F)C(F)(F)C(F)(F)F,AC50,[10],14.5 µM (active)
CCN(CC)CCO,outcome,[6],inactive
CCCCCCCCn1sccc1=O,AC50,[5],18.2 µM (active)
same,AC50,[6],17.9 µM (active)
same,outcome,[11],inactive
same,AC50,[7],12.2 µM (active)
same,AC50,[12],6.02 µM (active)
same,AC50,[13],10.9 µM (active)
same,AC50,[3],26 µM (active)
same,AC50,[2],1.32 µM (active)
CCC[CH2][Sn]([Cl])([CH2]CCC)[CH2]CCC,AC50,[5],14.5 µM (active)
same,AC50,[14],5.51 µM (active)
same,AC50,[1],25 µM (active)
same,AC50,[6],0.354 µM (active)
same,AC50,[10],6.46 µM (active)
same,AC50,[11],3.65 µM (active)
same,AC50,[7],1.25 µM (active)
same,AC50,[15],5.47 µM (active)
same,AC50,[8],9.81 µM (active)
same,AC50,[13],1.78 µM (active)
same,AC50,[16],1.83 µM (active)
same,AC50,[17],0.695 µM (active)
same,AC50,[3],0.525 µM (active)
same,AC50,[4],15.1 µM (active)
same,AC50,[18],1.42 µM (active)
same,AC50,[2],0.445 µM (active)
same,AC50,[9],1.86 µM (active)
same,AC50,[19],1.44 µM (active)
N#CC(Br)(Br)C(N)=O,outcome,[2],inactive
CCCCCCCCOC(=O)c1ccc(C(=O)OCCCCCCCC)c(C(=O)OCCCCCCCC)c1,outcome,[6],inactive
same,outcome,[7],inactive
CCCCCOC(=O)c1ccccc1C(=O)OCCCCC,outcome,[5],inactive
same,outcome,[14],inactive
same,outcome,[7],inactive
same,outcome,[19],inactive
Cc1cc(N=Nc2ccccc2C)ccc1N,AC50,[16],25 µM (active)
N#CC(Br)Br,outcome,[3],inactive
same,outcome,[4],inactive
CCCSC(=O)N(CCC)CCC,outcome,[5],inactive
